Laboratory results reported in PubChem BioAssay AID588689 (Southern Research Specialized Biocontainment Screening …, 2011).
About 1,000 (0.29%) of roughly 340,000 compounds were called active. Rule as the data show it: inconclusive = inhibition above about 29% without an active follow-up result; inactive = below that. The list is a sample of the results. Potency and affinity values are given separately.

Target: Genome polyprotein (Dengue virus type 2 (strain 16681-PDK53)) (UniProt P29991)
Assay: Dengue-2 NS5 methyltransferase inhibitors, primary screen, biochemical, confirmation dose response (AID 588689)
Details: Dengue-2 NS5 methyltransferase capping enzyme assay, at 25 µM, stronger effect = higher value

Chain of Genome polyprotein (Dengue virus type 2 (strain 16681-PDK53)) (P29991 whole entry, looked up): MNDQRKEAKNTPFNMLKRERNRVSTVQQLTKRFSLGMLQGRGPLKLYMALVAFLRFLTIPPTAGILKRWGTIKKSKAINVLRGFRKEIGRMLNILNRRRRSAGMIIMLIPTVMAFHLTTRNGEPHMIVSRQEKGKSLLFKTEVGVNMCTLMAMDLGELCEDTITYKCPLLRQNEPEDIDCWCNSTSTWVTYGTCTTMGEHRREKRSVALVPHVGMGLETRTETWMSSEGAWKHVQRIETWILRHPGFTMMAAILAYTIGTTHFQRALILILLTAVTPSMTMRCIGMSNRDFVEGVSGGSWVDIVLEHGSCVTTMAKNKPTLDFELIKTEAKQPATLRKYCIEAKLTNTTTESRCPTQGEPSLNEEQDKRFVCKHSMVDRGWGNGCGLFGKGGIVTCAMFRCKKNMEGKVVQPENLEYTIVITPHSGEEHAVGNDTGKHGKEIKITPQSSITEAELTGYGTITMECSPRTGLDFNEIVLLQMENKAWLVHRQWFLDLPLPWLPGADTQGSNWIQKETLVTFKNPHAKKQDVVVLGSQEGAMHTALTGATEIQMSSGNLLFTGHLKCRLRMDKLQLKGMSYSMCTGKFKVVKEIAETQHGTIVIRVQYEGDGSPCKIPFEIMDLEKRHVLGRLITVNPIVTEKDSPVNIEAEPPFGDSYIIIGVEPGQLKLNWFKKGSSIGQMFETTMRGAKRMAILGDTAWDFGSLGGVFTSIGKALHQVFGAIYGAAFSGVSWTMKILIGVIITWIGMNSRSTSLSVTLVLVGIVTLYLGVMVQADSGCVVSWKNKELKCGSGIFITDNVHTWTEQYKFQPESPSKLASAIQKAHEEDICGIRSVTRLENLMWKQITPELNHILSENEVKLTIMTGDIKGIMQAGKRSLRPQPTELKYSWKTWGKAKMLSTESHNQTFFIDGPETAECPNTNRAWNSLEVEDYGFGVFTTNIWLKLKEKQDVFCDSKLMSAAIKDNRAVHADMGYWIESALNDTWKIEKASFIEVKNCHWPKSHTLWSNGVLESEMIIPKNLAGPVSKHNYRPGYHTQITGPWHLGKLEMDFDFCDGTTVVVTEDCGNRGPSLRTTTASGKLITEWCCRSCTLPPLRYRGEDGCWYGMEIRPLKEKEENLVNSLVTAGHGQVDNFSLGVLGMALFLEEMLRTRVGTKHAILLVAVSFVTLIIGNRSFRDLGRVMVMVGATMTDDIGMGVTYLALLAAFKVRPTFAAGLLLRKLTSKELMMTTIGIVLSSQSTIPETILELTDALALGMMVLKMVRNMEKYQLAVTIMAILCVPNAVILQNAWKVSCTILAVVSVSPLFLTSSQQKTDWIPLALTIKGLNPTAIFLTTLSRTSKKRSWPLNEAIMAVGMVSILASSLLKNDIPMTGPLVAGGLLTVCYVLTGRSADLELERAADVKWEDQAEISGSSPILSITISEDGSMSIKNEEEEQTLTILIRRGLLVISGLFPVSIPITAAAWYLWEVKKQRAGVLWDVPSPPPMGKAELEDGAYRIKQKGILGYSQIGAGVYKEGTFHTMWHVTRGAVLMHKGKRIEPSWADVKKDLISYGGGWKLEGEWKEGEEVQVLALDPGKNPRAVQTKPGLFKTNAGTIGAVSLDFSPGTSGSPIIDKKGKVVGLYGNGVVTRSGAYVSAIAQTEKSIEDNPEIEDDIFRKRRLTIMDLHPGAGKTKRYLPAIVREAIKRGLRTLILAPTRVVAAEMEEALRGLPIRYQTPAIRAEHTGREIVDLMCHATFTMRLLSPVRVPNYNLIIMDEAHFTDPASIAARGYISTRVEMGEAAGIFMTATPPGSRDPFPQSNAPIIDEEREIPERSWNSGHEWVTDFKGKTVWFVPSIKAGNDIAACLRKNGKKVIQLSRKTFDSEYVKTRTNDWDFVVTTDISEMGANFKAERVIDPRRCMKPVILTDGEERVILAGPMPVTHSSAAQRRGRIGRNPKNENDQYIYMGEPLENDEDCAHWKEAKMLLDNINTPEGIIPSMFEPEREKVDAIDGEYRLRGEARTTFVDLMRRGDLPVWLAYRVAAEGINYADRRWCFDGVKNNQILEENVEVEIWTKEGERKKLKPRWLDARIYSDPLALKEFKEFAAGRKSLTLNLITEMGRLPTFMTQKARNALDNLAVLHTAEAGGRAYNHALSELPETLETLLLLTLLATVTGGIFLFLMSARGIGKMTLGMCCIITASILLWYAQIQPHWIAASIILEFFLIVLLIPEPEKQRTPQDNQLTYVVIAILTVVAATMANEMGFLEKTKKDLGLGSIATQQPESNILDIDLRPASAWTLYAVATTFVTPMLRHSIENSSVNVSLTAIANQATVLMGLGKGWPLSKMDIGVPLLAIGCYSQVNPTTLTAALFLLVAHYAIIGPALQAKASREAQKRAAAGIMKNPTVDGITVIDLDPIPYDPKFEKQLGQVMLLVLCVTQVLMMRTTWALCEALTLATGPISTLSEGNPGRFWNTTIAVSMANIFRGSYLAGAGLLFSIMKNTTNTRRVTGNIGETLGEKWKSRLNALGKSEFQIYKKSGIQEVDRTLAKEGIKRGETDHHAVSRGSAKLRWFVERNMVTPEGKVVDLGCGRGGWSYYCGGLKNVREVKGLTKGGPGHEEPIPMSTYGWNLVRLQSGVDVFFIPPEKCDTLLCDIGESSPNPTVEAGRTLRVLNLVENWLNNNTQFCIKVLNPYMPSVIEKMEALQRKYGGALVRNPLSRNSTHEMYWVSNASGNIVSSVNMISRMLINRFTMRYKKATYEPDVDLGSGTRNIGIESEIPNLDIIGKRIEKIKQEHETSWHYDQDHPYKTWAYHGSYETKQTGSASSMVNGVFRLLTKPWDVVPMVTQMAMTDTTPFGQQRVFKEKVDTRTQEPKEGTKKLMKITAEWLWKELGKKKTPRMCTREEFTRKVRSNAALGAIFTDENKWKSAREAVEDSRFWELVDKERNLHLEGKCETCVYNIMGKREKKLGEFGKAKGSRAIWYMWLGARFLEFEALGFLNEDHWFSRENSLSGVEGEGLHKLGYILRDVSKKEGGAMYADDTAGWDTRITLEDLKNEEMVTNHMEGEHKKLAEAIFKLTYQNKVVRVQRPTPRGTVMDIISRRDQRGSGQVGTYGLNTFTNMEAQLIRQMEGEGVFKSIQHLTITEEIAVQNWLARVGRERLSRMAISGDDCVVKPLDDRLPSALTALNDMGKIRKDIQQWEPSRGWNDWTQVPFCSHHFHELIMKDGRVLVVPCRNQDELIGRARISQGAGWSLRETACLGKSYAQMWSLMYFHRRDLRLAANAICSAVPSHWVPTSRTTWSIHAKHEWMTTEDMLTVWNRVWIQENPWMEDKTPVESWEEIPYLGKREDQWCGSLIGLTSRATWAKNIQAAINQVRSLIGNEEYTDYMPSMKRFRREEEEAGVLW

inhibition, inactive:
O=C1C(=O)c2c(ccc3ccccc23)-c2ccccc21 8.87%, O=C1C=C(O)c2cccc(O)c2C1=O 10.9%, COc1cc(C2CC(=O)c3c(O)cc(O)cc3O2)ccc1O (stereo unspecified) -4.19%, COc1c(CC=C(C)C)cc(C2CC(=O)c3c(O)cc(O)cc3O2)cc1CC=C(C)C (stereo unspecified) 1.45%, O=C(Nc1ccccn1)c1ccc(Cl)c(S(=O)(=O)N2CCCC2)c1 -10.4%, O=C(CCN1CCN(CCO)CC1)Nc1cccc(Br)c1 0%, N#Cc1cc([N+](=O)[O-])ccc1NC(=O)COC(=O)C1CC2CCCC(C1)C2=O (stereo unspecified) -2.16%, COc1cc(/C=N/NC(N)=O)ccc1OCC(=O)Nc1ccc(C)c(C)c1 -9.1%, CCOc1cc(/C=N\Nc2ccc([N+](=O)[O-])cc2)ccc1OCC(=O)Nc1ccc(C)c(C)c1 22%, CCC(=O)Nc1nnc(-c2cccs2)s1 -6.55%, CCN(CC)S(=O)(=O)c1ccc(OC)c(NS(=O)(=O)Cc2ccccc2)c1 -2.33%, COc1cc(/C=C2/SC(N)=NC2=O)ccc1Oc1ccc([N+](=O)[O-])cc1[N+](=O)[O-] 4.51%, COc1ccc([N+](=O)[O-])cc1NS(=O)(=O)Cc1ccccc1 -3.44%, COc1ccc(NS(=O)(=O)Cc2ccccc2)cc1OC 0%, CSc1ccc(S(=O)(=O)Nc2ccc3c(c2)NC(=O)CC3)cc1 0%, CN(CC(=O)Nc1ccc(Cl)c(C(F)(F)F)c1)C(=O)c1cccc2cccnc12 2.2%, Cc1ccc(O)c(NC(=O)Cc2ccc3ccccc3c2)c1 -11.9%, CC(NC(=O)CCNS(=O)(=O)c1cccc2nonc12)c1ccccc1 (stereo unspecified) -6.33%, O=Cc1cn(CCC(=O)O)nc1-c1cccc(Br)c1 14.3%, CCOC(=O)/C(C#N)=C/c1cn(CCC(=O)O)nc1-c1cccc(Cl)c1 -8.58%, O=C(O)CCn1cc(/C=C2\NC(=S)N(c3ccccc3)C2=O)c(-c2ccc(Br)cc2)n1 3.12%, O=C(O)CCn1cc(/C=C2/NC(=S)N(c3ccccc3)C2=O)c(-c2ccccc2)n1 2.91%, NC(=S)N/N=C/c1cn(CCC(=O)O)nc1-c1cccc(Br)c1 -15.9%, O=C(O)CCn1cc(C(=O)O)c(-c2ccccc2)n1 -1.47%, Cc1ccc(-c2nn(CCC(=O)O)cc2/C=C\C(=O)c2ccc(Br)cc2)cc1 7.02%, O=Cc1cn(CCC(=O)O)nc1-c1cccc(Cl)c1 -3.9%
